# PubChem BioAssay (EPA / NIEHS)
# Values joined by “and” are separate entries in the source; they are usually repeats but may differ in a detail not shown here. Identical values can stand only once. Active and inactive are the calls of the source. The calls were made as follows: active = hit-call score of the fitted dose curve at least 0.9, where 1 is the maximum; inactive = score below 0.9.
# Read-out: Plasminogen Activator Inhibitor-1 (PAI1), SERPINE1 (gene 5054)
# Assay: BSK_BF4T_PAI1: BioMAP Diversity Plus: BF4T Assay for Plasminogen Activator Inhibitor-1 (PAI1) Biomarker Activity (AID 2284273)
# Details: primary human bronchial epithelial cells with fibroblasts
# Description: BSK_BF4T is a cell-based, multiplexed-readout assay that uses bronchial epithelial cells and dermal fibroblasts, a human vascular primary cell, with measurements taken at 24 hours after chemical dosing in a microplate: 96-well plate.BSK_BF4T_PAI1 is an assay component measured in the BSK_BF4T assay. It measures PAI-1 antibody related to regulation of gene expression using ELISA technology.Data from the assay component BSK_BF4T_PAI1 was analyzed at the endpoint, BSK_BF4T_PAI1, in the positive analysis fitting direction relative to DMSO as the negative control and baseline of activity. Using a type of binding reporter, gain or loss-of-signal activity can be used to understand protein changes. To generalize the intended target to other relatable targets, this assay endpoint is annotated to the 'cytokine' intended target family, where the subfamily is 'plasmogen activator inhibitor'.
# The levels of cell surface (or secreted, indicated by the prefix "s") biomarker endpoints were measured by ELISA. Overt cytotoxicity to cells in confluent adherent cultures (all systems other than the BT system) was assessed by measuring total protein levels using sulforhodamine B (SRB) staining in parallel cultures at the time of biomarker measurements, indicated as SRB endpoints. For proliferation assays for adherent cell types, individual cell types are cultured at sub-confluence and relative cell numbers quantified by SRB staining at time points optimized for each system (48 h: 3C and CASM3C systems; 72 h: BT and HDF3CGF systems; 96 h: SAg system). SRB was performed by staining cells with 0.1% SRB after fixation with 10% TCA and reading wells at 560 nm.Viability and proliferation of PBMC (T cells) was quantified by Alamar Blue reduction for the SAg and BT systems. For PBMC viability (referred to as PBMC Cytotoxicity within the assay endpoint names), cells were plated (75,000/well in a 96-well plate) and then chemical samples added for 1 h before addition of activators, SEB and TSST-1 (20 ng/mL final concentration each). Cells were incubated for 90 h. Then, Alamar Blue (20 uL/well) (Invitrogen, Cat DAL1100) was added for 6 h, and the plates were read with a fluorescence microplate reader at 546/580 nm (excitation/emission). For PBMC proliferation, cells were plated and activated as above but incubated for only 16 h prior to addition of Alamar Blue. Plates were read after 6 h.
SMILES,outcome,AC50
O=P(O)(O)CCC(F)(F)C(F)(F)C(F)(F)C(F)(F)C(F)(F)C(F)(F)C(F)(F)C(F)(F)F,inactive,–
O=P(O)(O)CCC(F)(F)C(F)(F)C(F)(F)C(F)(F)C(F)(F)C(F)(F)F,inactive,–
CN(Cc1cnc2nc(N)nc(N)c2n1)c1ccc(C(=O)N[C@@H](CCC(=O)O)C(=O)O)cc1,inactive,–
O=C(CC(=O)C(F)(F)C(F)(F)C(F)(F)F)c1cccs1,–,16.9 µM (active) and 15.5 µM (active)
O=C(O)C(F)(F)OC(F)(F)C(F)(F)OC(F)(F)C(F)(F)OC(F)(F)C(F)(F)C(F)(F)C(F)(F)F,–,19.1 µM (active) and 16.2 µM (active)
OCC(F)(F)C(F)(F)C(F)(F)C(F)(F)C(F)(F)C(F)(F)C(F)(F)C(F)(F)C(F)(F)C(F)(F)C(F)(F)F,inactive,–
C=CC(=O)OCCC(F)(F)C(F)(F)C(F)(F)C(F)(F)C(F)(F)C(F)(F)C(F)(F)C(F)(F)F,inactive,–
CN(CCO)S(=O)(=O)C(F)(F)C(F)(F)C(F)(F)C(F)(F)C(F)(F)C(F)(F)C(F)(F)C(F)(F)F,inactive,–
O=C(O)CCC(F)(F)C(F)(F)C(F)(F)C(F)(F)C(F)(F)F,inactive,–
O=S(=O)(O)C(F)(F)C(F)(F)C(F)(F)C(F)(F)C(F)(F)C(F)(F)C(F)(F)C(F)(F)C(F)(F)C(F)(F)F,inactive,–
O=C(O)CCC(F)(F)C(F)(F)C(F)(F)C(F)(F)C(F)(F)C(F)(F)F,inactive,–
